Compounds without any hit were thinned out: in the full panel of roughly 83,000, 20% have a hit.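 The test compound was applied at a single concentration to cells in 96-well plates for 48 hours, and percent growth was recorded.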 Unmarked numbers belong to inactive results. Activity calls are given as the source filed them.
tested on: SNB-75 CNS; assay: NCI-60 one-dose screen, 48 h (100 = growth as untreated, 0 = no growth, -100 = all killed); settings: 10 µM unless noted
Protocol: Growth inhibition of the SNB-75 human tumor cell line is measured as a screen for anti-cancer activity. Cells are grown in 96 well plates and exposed to the test compound for 48 hours. Compounds are tested at a single concentration, which is 10^-5 M for most compounds. The reported endpoint is percent growth (GI% or GIPRCNT), where numbers from 0 - 100% represent growth inhibition, and numbers from -100% - 0 represent cell death. For example, a value of 40 represents 60% growth inhibition. A value of 0 means no net growth occurred over the course of the experiment. A value of -40 indicates 40% of cells at the beginning of the experiment died by the end of the experiment. A value of -100 means all cells are dead at the end of the experiment.
NCI-60 Human Tumor Cell Lines Screen was performed using the standard one-dose NCI protocol, which is described in more detail at https://dtp.cancer.gov/discovery_development/nci-60/default.htm.
Compounds with GIPRCNT values below 10 were considered active. Activity score was based on GIPRCNT using the following formula: […]
Score is 0 for GIPRCNT values of 100 or above, 50 for GIPRCNT values of 0, and 100 for GIPRCNT values of -100.

Structure (SMILES) | growth
O=C(NNc1cnccn1)c1nc2cc(F)ccc2n2cccc12 | 41.1%
COc1ccccc1C(=O)Nc1cccc(NC(=O)c2ccoc2C)c1 | 19.3%
COc1cc(C2C(C(=O)OCc3ccccc3)=C(C)NC(C)=C2C(=O)OCc2ccccc2)cc(OC)c1OC | 46.2%
O=C(Nc1ccccc1O)c1ccc(CNC(=O)c2ccsc2Nc2ccnc(C(F)(F)F)c2)cc1 | 47.8%
C#CC#CC#CC#CC#CC#CC#CC#CCC1OC[C@H](COC(=O)O[C@@H](C(=O)O[C@H]2C[C@@]3(O)[C@@H](OC(=O)c4ccccc4)[C@@H]4[C@]5(OC(C)=O)CO[C@@H]5C[C@H](O)[C@@]4(C)C(=O)[C@H](OC(C)=O)C(=C2C)C3(C)C)[C@@H](NC(=O)c2ccccc2)c2ccccc2)O1 (stereo not given in full) | 7.72% (active)
Cn1cc(-c2nn3cc(-c4cccs4)nc3s2)c2cc(F)ccc21 | 11.9%
O=C(Cc1ccc(/C=C/C(=O)c2ncc[nH]2)cc1)Nc1cc(C(F)(F)F)cc(C(F)(F)F)c1 | 79%
O=C(C1CCCCC1)[C@@H]1[C@]2(C(=O)NC3CCCCC32)[C@@H]2CCCN2[C@@]12C(=O)NC1CCC(Cl)CC12 (stereo not given in full) | -68.8% [100 µM] (active)
C/C(=N\O)c1ccc(NC(=O)CSc2nnc(-c3cc(-c4ccc(S(N)(=O)=O)cc4)nc4ccccc34)n2-c2ccccc2)cc1 | 24.3%
CCOC(=O)c1c(C)nc2c(c1N)/C(=C/c1ccc(OC)cc1)C(=O)N2Cc1ccccc1 | 73.3%
COc1ccc(-c2nn(-c3ccccc3)cc2/C=C/C(=O)NNC(=O)Nc2ccc(C)cc2)cc1 | 96.5%
CCN(CC)CCN1C(=O)c2c(c(C)c3c(oc4ccc(O)cc43)c2C)C1=O | 94.3%
CCN1CCN(CC(=O)Nc2nc3ccc(NCc4ccc(F)cc4)cc3s2)CC1 | 90.8%
O=C(CCCCCNC(=O)c1cc(=O)c(O)co1)Nc1ccccc1 | 82.7%
COc1cccc(/C=C/C(=O)c2cc3c(N)c(C(=O)Nc4cccc5ccccc45)sc3nc2C)c1 | -16.4% (active)
O=C(CSc1nc(-c2ccccc2)cc(=O)[nH]1)Nc1nc(-c2ccccc2)cs1 | 85.9%
COC(=O)c1nc(-c2ccccc2)oc1S(=O)(=O)NCC(c1ccc(Cl)cc1)N1CCOCC1 (stereo not given) | 94.3%
Cc1nc2cc(O)c(O)cc2cc1Oc1ccc(NC(=O)Nc2ccc(Cl)c(Cl)c2)cc1 | 75.8%
C=C1C(=O)O[C@H]2[C@H]1CC/C(COC(=O)/C=C\C(=O)NCc1ccc(Cn3c(=O)sn(CCCCC)c3=O)cc1)=C\CC[C@@]1(C)O[C@@H]21 | 110%
C=C(C)[C@@H]1CC[C@]2(COC(C)=O)CC[C@]3(C)[C@H](CC[C@@H]4[C@@]5(C)CCCN(C(C)=O)C(C)(C)[C@@H]5CC[C@]43C)[C@@H]12 | 108%

Structure (SMILES) | growth
O=C(Oc1ccc(CCl)cc1)c1ccccc1 | -98.6% (active)
COC(=O)c1cc(Br)ccc1O | 91.5%
Cc1cccc(-c2nc(Nc3ccc4ncsc4c3)c3ccccc3n2)n1 | 105%
Cn1c(=O)c2[nH]c(SCC(=O)Nc3ccc(C(=O)/C=C/c4ccccc4Cl)cc3)nc2n(C)c1=O | 77.1%
CCOC(=O)C1=C(C)C(Cl)=N/C1=C\c1[nH]c(Cl)c(C)c1C(=O)OCC | 84.5%
S=c1nc2oc(-c3ccccc3)c(-c3ccccc3)c2c(/N=C\c2ccco2)[nH]1 | 74.2%
COc1ccc(C2CC(c3cc(OC)c(OC)c(OC)c3)=NO2)cc1OCCCCOc1cc2c(cc1OC)C(=O)N1CCC[C@H]1C=N2 (stereo not given in full) | -14.2% (active)
CC1(C)C(N)=Nc2cc(OCCCN3Cc4ccccc4C3)c(OCC3CC3)cc21 | 77.3%
NC(=O)c1cccc([C@@H]2O[C@H](CO)[C@@H](O)[C@H]2O)c1 | 9.91% (active)
O=C(CN1CCN(c2cc3c(cc2F)c(=O)c(C(=O)O)cn3C2CC2)CC1)N/N=C/c1ccco1 | 87.9%
CCCCNc1nnc2n(Cc3ccccc3)c(=O)c3c4c(sc3n12)CCCC4 | 66.4%
COc1ccc2nc(Cl)c(/C=C3\CC(c4ccccc4)=NN(c4ccccc4)C3=O)cc2c1 | 19.8%
Cc1nc2ccccc2c(/C=C/c2ccccc2)c1C(=O)/C=C/c1ccccc1 | 19.7%
CN1CCN(Cc2ccc(NC(=O)c3cncc(C#Cc4cnc(N)c5ncccc45)c3)cc2C(F)(F)F)CC1 | -76.8% (active)
COc1ccc(C[n+]2c3ccccc3n3c4ccc(N)cc4ccc32)c(OC)c1OC | 61.4%
Cc1cccc(Oc2ccc(Nc3ncnc4ccc(NC(=O)CN5CCN(C)CC5)cc34)cc2Cl)c1 | 80.8%
Cc1ccc(NC(=O)Cn2c(Br)nc3c2c(=O)n(C)c(=O)n3C)cc1 | 5.65% (active)
CC(C)N1C(=O)/C(=c2\sc3n(c2=O)C2C(NN=3)N(C)C(=O)N2C)c2ccccc21 (stereo not given) | 4.34% (active)
Cc1ccc(N2C(=O)CCC2=O)cc1 | 103%
CC(=O)O[C@H]1C[C@@H]2C(C)(C)C(=O)CC[C@@]2(C)c2ccc(C(C)C)cc21 | 100%

From PubChem BioAssay (NCI)
